Results from PubChem BioAssay.
Entries with a potency or affinity are not part of this list. Results filed as inconclusive are left out. Calls of active or inactive are those of the source. Unless noted, the rule behind the calls is not given here.

Tests used:
[1] = cytotoxicity in PAX8-dependent RMG-1 cells, dose response, cell-based, cherry-pick (AID 687029;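 active = signal drop whose fitted half-maximal concentration is at most twice the top valid dose, in every test run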;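 note: cells exposed to compound for 96 hours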)
[2] = inhibitors of CMV-promoter luciferase reporter, dose response, counter-screen for Pax8 inhibitor project, cell-based, HEK293, luminescence, dry powder (AID 743020;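 active = signal-lowering compounds whose fitted half-maximal concentration is at or below twice the top tested dose in every run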;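 note: HEK293 cells stably expressing the CMV luciferase reporter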)
[3] = non-specific cell cytotoxicity, dose response, cytotoxicity control for PAX8 inhibitor project, plate reader, dry powder samples (AID 743021)
[4] = IGROV1 ovarian cancer cell cytotoxicity, dose response, PAX8 inhibitor project, plate reader, dry powder samples (AID 743043);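 note: more negative means fewer viable cells or more cytotoxicity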
[5] = A2780 ovarian cancer cell cytotoxicity, dose response, cytotoxicity control, plate reader, dry powder samples (AID 743046)
[6] = IOSE-T80 ovarian epithelial cell cytotoxicity, dose response, cytotoxicity control for PAX8 inhibitor project, plate reader, dry powder samples (AID 743045);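 note: more negative values mean more cell killing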
[7] = HepG2 cell cytotoxicity, dose response, cytotoxicity control, plate reader, cherry-pick, antagonist series (AID 743416)
[8] = target: Melanocortin receptor 4 (Homo sapiens) (UniProt P32245); experiment: MC4R antagonists, dose response, counter-screen for LGR2 antagonist project, cell-based, plate reader, cherry pick (AID 743444)
[9] = cytotoxicity in OVCAR8 ovarian cancer cells, dose response, PAX8 project, cell-based, plate reader, dry powder samples (AID 743197)
[10] = A549 cell cytotoxicity, dose response, cytotoxicity control, plate reader, cherry-pick, antagonist series (AID 743412)
[11] = NIH:OVCAR-3 ovarian cancer cell cytotoxicity, dose response, PAX8 inhibitor project, plate reader, dry powder samples (AID 743044); conditions: max activity: at 35 µM unless noted

Measured: outcome

O=C1/C(=C/c2ccccc2F)SC(=S)N1CC(=O)N1CCCCC1c1cccnc1 (stereo unspecified)
inactive: [1] | [2] | [3] | [4] | [5]

COc1cccc(S(=O)(=O)N2C[C@@H]3N[C@H](C2)C3c2ccc(/C=C/c3ccccc3)cc2)c1 (stereo partly specified)
inactive: [1] | [2] | [5]

COc1ccc(-n2ncc(Cl)c(Cl)c2=O)cc1
inactive: [1] | [3]

C[C@@H]1CN([C@H](C)CO)C(=O)c2cc(NC(=O)NC3CCCCC3)ccc2O[C@@H](C)CCCCO[C@H]1CN(C)Cc1ccc(C(F)(F)F)cc1
inactive: [1] | [2] | [3] | [6]

Cc1ccc(-c2csc(NC3OC(=O)c4ccccc43)n2)cc1 (stereo unspecified)
inactive: [1] | [2] | [3] | [4] | [5]

CCCc1ccc(C(=O)O/N=C(\N)c2ccccn2)cc1
inactive: [1] | [3]

O=S(=O)(c1ccccc1F)N1CC[C@@H]2[C@H]1c1cc(-c3cccc(F)c3)ccc1N[C@@H]2CO
inactive: [1] | [2] | [6] | [5]

CC(=O)Nc1ccc(S(=O)(=O)c2ccnc3cc(Cl)ccc23)cc1
inactive: [1] | [2] | [3] | [7] | [8]

Cc1cc(C)c2sc(NNC(=O)c3ccc(S(=O)(=O)N4CCc5ccccc5C4)cc3)nc2c1
inactive: [1] | [2] | [3] | [6]

CC(C)CC#Cc1ccc2c(c1)O[C@H](CN(C)Cc1ccc(C(=O)O)cc1)[C@@H](C)CN([C@H](C)CO)S2(=O)=O
inactive: [1] | [2] | [4] | [6] | [5] | [9]

Cc1ccc(S(=O)(=O)N(C)C[C@@H]2Oc3cc(C#Cc4ccncc4)ccc3S(=O)(=O)N([C@H](C)CO)C[C@H]2C)cc1
inactive: [1] | [2] | [3] | [4] | [6] | [5]

Cc1noc(C)c1S(=O)(=O)Nc1ccc2c(c1)C(=O)N([C@H](C)CO)C[C@H](C)[C@@H](CN(C)C(=O)Nc1ccc(C(F)(F)F)cc1)OCCCC[C@H](C)O2
inactive: [1] | [2] | [3] | [4] | [6] | [5]

C[C@@H]1CN([C@H](C)CO)C(=O)c2cc(NC(=O)Nc3ccccc3)ccc2O[C@@H](C)CCCCO[C@@H]1CN(C)Cc1ccc(C(F)(F)F)cc1
inactive: [1] | [2] | [3] | [6] | [5]

COc1ccc(S(=O)(=O)Nc2ccc3c(c2)CC(=O)N([C@@H](C)CO)C[C@@H](C)[C@@H](CN(C)Cc2ccc(-c4ccccc4)cc2)O3)cc1
inactive: [1] | [2] | [3] | [4] | [6]

Cc1nc(SCC(=O)Nc2nc3ccccc3s2)c(C#N)c(C)c1C
inactive: [1] | [2] | [3] | [10]

CO[C@@H]1CN(C)C(=O)c2cc(NC(=O)c3ccc(-c4ccccc4)cc3)ccc2OC[C@H](C)NC[C@H]1C
inactive: [1] | [2] | [4] | [6] | [9]

COc1ccc(S(=O)(=O)Nc2ccc3c(c2)C(=O)N([C@H](C)CO)C[C@H](C)[C@H](CN(C)Cc2ccc(C(F)(F)F)cc2)OCCCC[C@H](C)O3)cc1
inactive: [1] | [2] | [3] | [4] | [5]

O=S(=O)(NC1CCCCC1N1CCN(c2ccccc2F)CC1)c1ccccc1 (stereo unspecified)
inactive: [1] | [3]

CN1c2ccc(-c3ccccc3)cc2[C@H]2[C@H](CCN2C(=O)NC2CCCCC2)[C@@H]1CO
inactive: [1] | [2] | [3] | [4] | [5]

O=C(c1ccc(Br)cc1)c1cc([N+](=O)[O-])ccc1N1CCCCC1
inactive: [1] | [3]

Cc1cc(NC(=O)CCCS(=O)(=O)c2nc(-c3cccs3)cc(C(F)(F)F)n2)no1
inactive: [1] | [2] | [3] | [6]

O=C(/C=C/c1ccccc1)Nc1cccc(C(=O)O)c1
not listed: [4] | [7] | [8] | [9]
inactive: all other assays above

C[C@@H]1CCCCO[C@H](CN(C)Cc2ccc(C(F)(F)F)cc2)[C@H](C)CN([C@@H](C)CO)C(=O)c2cc(NS(=O)(=O)c3ccc(F)cc3)ccc2O1
inactive: [1] | [2] | [3] | [6]

Cc1ccc(S(=O)(=O)N(C)C[C@@H]2Oc3cc(C#Cc4ccncc4)ccc3S(=O)(=O)N([C@H](C)CO)C[C@@H]2C)cc1
not listed: [7] | [8] | [10] | [11]
inactive: all other assays above

COc1ccccc1C#Cc1ccc2c(c1)O[C@H](CN(C)Cc1cccnc1)[C@H](C)CN([C@@H](C)CO)S2(=O)=O
inactive: [1] | [2] | [3] | [4] | [6] | [5]

COc1cc(/C=C2\SC(=S)N(CCC(=O)N3CCCCC3)C2=O)cc(OC)c1OC
inactive: [1] | [2] | [3] | [6]

C[C@@H]1CN([C@H](C)CO)C(=O)c2cc(NC(=O)Nc3ccc(C(F)(F)F)cc3)ccc2O[C@@H](C)CCCCO[C@@H]1CN(C)C(=O)c1ccccc1
inactive: [1] | [2] | [3] | [4] | [6] | [5]

Cc1ccccc1S(=O)(=O)N1CC[C@@H]2[C@H](CO)Nc3ccc(-c4cccc(F)c4)cc3[C@@H]21
inactive: [1] | [2] | [3] | [4] | [6]

Cc1ccc2cccc(NS(=O)(=O)c3ccccc3)c2n1
inactive: [1] | [2] | [3] | [11]

O=C(NCCc1ccccc1)c1ccc2c(c1)OCCCO2
inactive: [1] | [2] | [3] | [11] | [5]

CN(C)CCN(C(=O)/C=C/c1cccs1)c1nc2c(F)cc(F)cc2s1
inactive: [1] | [2] | [3] | [6] | [5]

C[C@H](CO)N1C[C@H](C)[C@@H](CN(C)Cc2ccc(Cl)c(Cl)c2)Oc2ccc(NS(=O)(=O)c3ccccc3)cc2CC1=O
inactive: [1] | [2] | [3] | [4] | [6] | [5]

O=C(NCCc1ccccc1F)c1ccc2c(c1)OCCO2
inactive: [1] | [3]

O=C(Nc1cccc(C(F)(F)F)c1)Nc1ccc(N2CCCC2)c(S(=O)(=O)Nc2ccccc2Cl)c1
inactive: [1] | [3]

C=CCN1C(=O)/C(=C/c2ccc(OC(C)=O)c(OCC)c2[N+](=O)[O-])SC1=S
inactive: [1] | [3]

COc1ccc2c(C)nc(Nc3nc(-c4ccccc4)cc(=O)[nH]3)nc2c1
inactive: [1] | [3]

COc1cc2c(c(OC)c1OC)-c1ccc(SC)c(=O)cc1C(NC=O)CC2 (stereo unspecified)
inactive: [1] | [3]

COc1cccc2c1C(=O)c1c(O)c3c(c(O)c1C2=O)C[C@@](O)(C(=O)CO)C[C@@H]3O[C@H]1C[C@H](N)[C@H](O)[C@H](C)O1
inactive: [1] | [3]

COc1ccc(/C=C/C(=O)c2cc(F)ccc2OC(=O)c2ccccc2C)cc1OC
inactive: [1] | [3]

COc1ccc(C[C@H](N)C(=O)N[C@H]2[C@@H](O)[C@H](n3cnc4c(N(C)C)ncnc43)O[C@@H]2CO)cc1
inactive: [1] | [3]

Cn1nnnc1Sc1ncnc2scc(-c3cc4ccccc4o3)c12
inactive: [1] | [3]

O=C(C[C@@H]1C[C@H]2c3cc(NS(=O)(=O)c4ccc(F)cc4)ccc3O[C@H]2[C@H](CO)O1)NCc1ccc(-c2ccccc2)cc1
inactive: [1] | [3]

O=C(CCl)Nc1cc2[nH]c(=O)[nH]c2cc1Br
inactive: [1] | [3]

CCOC(=O)c1ccc(NC(=O)Cn2ncc(Cl)c(Cl)c2=O)cc1
inactive: [1] | [3]

O=C(NN=Cc1c(O)ccc2ccccc12)c1ccncc1
inactive: [1] | [3]

COc1cc2c(c(OC)c1OC)-c1ccc(SC)c(=O)cc1C(NC(=O)C(F)(F)F)CC2 (stereo unspecified)
inactive: [1] | [3]

COC(=O)[C@H]1[C@@H](O)[C@@]2(O)c3c(OC)cc(OC)cc3O[C@@]2(c2ccc(OC)cc2)[C@@H]1c1ccc(F)cc1
inactive: [1] | [3]

CCOc1ccc(C(=O)c2cc([N+](=O)[O-])ccc2N2CCOCC2)cc1
inactive: [1] | [3]

CCOCC(=O)NC1CCc2cc(OC(=O)COCC)c(OC)c(OC)c2-c2ccc(SC)c(=O)cc21 (stereo unspecified)
inactive: [1] | [3]

Cc1ccc(/C=N/NC(=O)COc2ccccc2-c2ccccc2)cc1
inactive: [1] | [3]

CC(=O)Nc1ccc(Sc2ccc([N+](=O)[O-])o2)cc1
inactive: [1] | [3]

CCCC(=O)N1CCN(c2ccc(NC(=O)c3ccc([N+](=O)[O-])o3)cc2)CC1
inactive: [1] | [3]

Oc1ccc(C[C@H]2CNC(=S)N2CC2CCCN2C[C@H](Cc2ccc(O)cc2)N2C[C@H](Cc3ccc(O)cc3)N(CC3CCCCCC3)C2=S)cc1 (stereo partly specified)
inactive: [1] | [3]

Cc1cccc2sc(N(CCCN(C)C)C(=O)CCS(=O)(=O)c3ccccc3)nc12
inactive: [1] | [3]

CC1CCCC=CC2CC(OC(=O)CN(C)C)CC2C(O)C=CC(=O)O1 (stereo unspecified)
inactive: [1] | [3]

CCCCC(=O)NC(c1ccccc1)c1ccc2cccnc2c1O (stereo unspecified)
inactive: [1] | [3]
